Entries with a potency or affinity are not part of this list. Values without a mark were called inactive. The rule behind the calls is not given here.
experiment: HepG2 cell cytotoxicity, dose response, cytotoxicity control, set 3 (AID 504853); details: series mostly up to 50 µM; viability: at the top concentration

Row | Structure (SMILES) | viability [%]
1 | O=c1[nH]c(SCc2ccccc2Cl)nc2c1CCCC2 | 98.5
2 | Cc1nc(SCC(N)=O)[nH]c(=O)c1C | 104
3 | Cn1c(SCC(=O)NC2CCCCC2)nc2ccccc2c1=O | 101
4 | O=C(CSc1nc2ccccc2c(=O)[nH]1)NC1CCCC1 | 98.4

Reference: PubChem BioAssay AID504853 (Southern Research Specialized Biocontainment Screening …, 2011)
